From PubChem
SENP7 inh – SENP7 protease inhibition. Q9BQF6. recombinant SENP7, Z-RLRGG-aminoluciferin luminescence, 40 min. inhibition, % at 5 µM. hit rate 1.5% among 330,000;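 active = inhibition above about 50% at the single test dose, limit read from the data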;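 note: plate controls were DMSO with enzyme for no effect and no enzyme buffer wells for full effect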
SENP8 block-1 – SENP8 protease inhibition; purified SENP8, Z-RLRGG-aminoluciferin cleavage, luminescence; inhibition, % at 10 µM; hit rate 1.2% among 330,000; AID 2540; in the data active = inhibition above about 50%
Target sequence (Q96LD8 whole entry, looked up): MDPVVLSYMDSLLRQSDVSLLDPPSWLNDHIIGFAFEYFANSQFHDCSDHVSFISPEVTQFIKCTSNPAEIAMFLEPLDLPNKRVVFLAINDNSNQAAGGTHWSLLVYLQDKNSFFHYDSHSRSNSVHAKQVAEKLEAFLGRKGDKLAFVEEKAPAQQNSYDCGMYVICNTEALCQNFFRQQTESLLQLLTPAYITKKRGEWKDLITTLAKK
SENP8 block-2 – inhibitors of human SENP8 protease; Q96LD8; recombinant SENP8, Nedd8 substrate fluorescence; inhibition, % at 20 µM; hit rate 0.64% among 360,000; AID 602440; in the data active = inhibition mostly above about 40%, no sharp cut-off; inactive = mostly below about 27%
AHR activator – activators of human aryl hydrocarbon receptor; hit rate 2.5% among 320,000; AHR-responsive luciferase reporter cells, luminescence; activation, % at 5 µM; P35869; in the data active = activation above about 47%;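 note: 0% = vehicle wells and 100% = reference agonist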
SENP6 inh – inhibitors of human SENP6 protease | inhibition, % at 10 µM | Recombinant SENP6 catalytic domain, aminoluciferin luminescence | Q9GZR1 | hit rate 1.8% among 330,000;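 active = inhibition above about 50% at the single tested dose, limit read from the data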;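 note: plate controls were DMSO wells with enzyme for no effect and DMSO wells lacking enzyme for full effect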
Target sequence (Q9GZR1 628-1112 limits assumed): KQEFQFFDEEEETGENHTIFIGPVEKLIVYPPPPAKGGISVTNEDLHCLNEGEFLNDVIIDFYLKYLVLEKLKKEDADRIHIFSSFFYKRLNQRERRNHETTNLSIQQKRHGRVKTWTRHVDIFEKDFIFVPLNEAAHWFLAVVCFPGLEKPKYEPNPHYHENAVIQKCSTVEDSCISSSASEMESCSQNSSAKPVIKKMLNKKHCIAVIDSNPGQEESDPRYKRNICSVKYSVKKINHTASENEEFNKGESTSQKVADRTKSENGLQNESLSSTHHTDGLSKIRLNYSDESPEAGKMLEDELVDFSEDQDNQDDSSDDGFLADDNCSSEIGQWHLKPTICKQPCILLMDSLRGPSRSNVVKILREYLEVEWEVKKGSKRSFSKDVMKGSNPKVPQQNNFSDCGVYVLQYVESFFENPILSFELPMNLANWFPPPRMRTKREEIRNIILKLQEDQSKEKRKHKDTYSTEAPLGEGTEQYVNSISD
EBI2 block – EBI2 (human) antagonism; inhibition, % at 5 µM; EBI2 beta-arrestin recruitment, luminescence, 7a,25-OHC stimulated; hit rate 0.81% among 360,000; AID 651636; in the data active = inhibition above about 38%;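 note: enzyme fragment complementation signal reports receptor beta-arrestin coupling in cells; 0% = agonist plus DMSO wells and 100% = wells without agonist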
AHR act cf – human AHR activation, confirmation; human cells, AHR-responsive luciferase reporter, luminescence; activation, % at 9 µM; hit rate 87% among 2,300; shares compounds with AHR activator; AID 2845; in the data active = activation above about 49%;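 note: HepG2 hepatoma cells carrying a DRE-driven firefly luciferase reporter; 0% = vehicle wells and 100% = reference agonist wells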
PXR counter – activates human PXR in AHR activator counter-screen; shares compounds with AHR activator; cell-based PXR reporter, luciferase luminescence; activation, % at 11.6 µM; hit rate 88% among 2,300; AID 434939; in the data active = activation above about 11%;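 note: human hepatoma DPX-2 cells expressing full-length human PXR; 0% = DMSO and 100% = reference agonist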
SENP8 confirm – confirmation of human SENP8 protease inhibitors. shares compounds with SENP7 inh. AID 488912. inhibition, % at 12.5 µM. hit rate 40% among 6,200. Recombinant SENP8, Z-RLRGG-aminoluciferin luminescence, 60 min;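 active = mean inhibition across replicates above about 50%, limit read from the data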
SENP6 conf – confirmation of human SENP6 protease inhibitors. hit rate 58% among 6,200. shares compounds with SENP7 inh. recombinant SENP6, Z-RLRGG-aminoluciferin luminescence. AID 488915. inhibition, % at 12.5 µM
SENP7 conf – confirmation of human SENP7 protease inhibitors; shares compounds with SENP7 inh; hit rate 69% among 6,200; AID 488917; recombinant SENP7, Z-RLRGG-aminoluciferin luminescence, 40 min; inhibition, % at 12.5 µM
Casp3 SENP sel – selectivity test for SENP inhibitors: human caspase-3 inhibition; shares compounds with SENP7 inh; purified caspase-3, Z-DEVD-aminoluciferin luminescence, 60 min; inhibition, % at 12.5 µM; hit rate 60% among 6,200; AID 488918;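 active = mean inhibition above about 50%, limit read from the data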;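 note: plate controls were enzyme with DMSO for no effect and wells without caspase-3 for full effect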
Luc interf – luminescence interference (SENP counter-screen); hit rate 39% among 6,200; Pre-incubated SENP8/Z-RLRGG-aminoluciferin, luciferase luminescence interference; shares compounds with SENP7 inh; AID 488919; inhibition, % at 12.5 µM;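 active = mean inhibition above about 50% when retested at one dose, limit read from the data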;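 note: plate controls were DMSO wells with completed reaction for no effect and substrate without enzyme for full effect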
An asterisk follows results filed as active; · = no result given. Only some compounds are listed: those with a hit (about 5% of all), similar ones and a draw of the others.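 Rule for the calls, unless noted: active = mean inhibition above about 50% in the one-dose retest (limit read from the data); inactive = the rest.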

SMILES | SENP7 inh | SENP8 block-1 | SENP8 block-2 | AHR activator | SENP6 inh | EBI2 block | AHR act cf | PXR counter | SENP8 confirm | SENP6 conf | SENP7 conf | Casp3 SENP sel | Luc interf
Cc1ccc(SCCNC(=O)c2ccc(C)c(S(=O)(=O)Nc3cccc(C)c3)c2)cc1 | 4 | -3 | 16 | 0 | -18 | 42 | · | · | · | · | · | · | ·
CCOc1cc(/C=C2/C(=O)N(c3ccccc3)N=C2C)ccc1OC(=O)c1cccs1 | 18 | -6 | 38 | 7 | 20 | -5 | · | · | · | · | · | · | ·
Cc1ccc(S(=O)(=O)Oc2ccccc2-c2ccccc2)cc1 | · | · | 2 | · | · | 25 | · | · | · | · | · | · | ·
COC(=O)C1=C(C(=O)OC)C2C(C)=CC(C)=CN2C(C(=O)OC)=C1C(=O)OC (stereo unspecified) | 7 | -2 | -94 | 4 | 12 | 2 | · | · | · | · | · | · | ·
COc1ccc(NC(=O)Nc2ccccc2SC)cc1OC | 13 | 10 | 1 | 32 | 18 | 4 | · | · | · | · | · | · | ·
COc1ccc(Cl)cc1NC(=O)CN1C(=O)NC(Cc2c[nH]c3ccccc23)C1=O (stereo unspecified) | 1 | -6 | 12 | 8 | -1 | 5 | · | · | · | · | · | · | ·
O=c1[nH]nc(N=Nc2c(O)[nH]c3ccc(F)cc23)c(=O)[nH]1 | · | · | 21 | · | · | 4 | · | · | · | · | · | · | ·
OC1(c2ccc(Cl)cc2)CCN(Cc2nc(-c3cnccn3)no2)CC1 | -1 | 5 | -1 | 0 | -5 | -17 | · | · | · | · | · | · | ·
O=C(c1ccccc1)c1c[nH]c(C(=O)C(Cl)(Cl)Cl)c1 | -2 | 0 | -7 | 5 | -20 | 1 | · | · | · | · | · | · | ·
CCc1nc2c(OCCC3CCCCC3)cccn2c1N(C)C(=O)C(C)C | · | · | 3 | · | · | 24 | · | · | · | · | · | · | ·
CCn1cnc2cc(NCc3nc4ccccc4n3C)ccc21 | 3 | 68* | -20 | 93* | 72* | -4 | 65* | 83* | 78* | 77* | 93* | 92* | 78*
Clc1nnc(N/N=C/c2ccccc2)c2ccccc12 | 90* | 74* | 9 | 82* | 94* | -12 | 110* | 23* | 16 | 39 | 65* | 36 | 21
O=Nc1c(-c2c(O)[nH]c3cc(Br)ccc23)[nH]c2ccccc12 | 53* | 8 | 20 | 133* | 54* | 26 | 148* | 22* | 17 | 36 | 79* | 22 | 4
N#C/C(=C\c1ccc(Sc2ccccc2)o1)c1nc2ccccc2[nH]1 | 94* | 23 | -96 | 145* | 46 | 16 | 122* | 151* | 62* | 48 | 99* | 78* | 67*
O=C(NNC(=S)Nc1ccccc1)C1CCCCC1 | -2 | 3 | 8 | 4 | -1 | 16 | · | · | · | · | · | · | ·
Brc1ccccc1/C=N/Nc1ccc2ccccc2n1 | 70* | 49 | -129 | 94* | 75* | 13 | 131* | 14* | 41 | 78* | 91* | 53* | 46
O=c1[nH]cnc2c1N=C(c1cccc([N+](=O)[O-])c1)CC(c1ccccc1)N2 (stereo unspecified) | 5 | 4 | 21 | -1 | 0 | -1 | · | · | · | · | · | · | ·
Cc1sc2nc(CN(C(=O)NC3CCCCC3)C3CCCC3)[nH]c(=O)c2c1C | 1 | 0 | -9 | 0 | -26 | 0 | · | · | · | · | · | · | ·
c1ccc2oc(-c3ccc4nc[nH]c4c3)nc2c1 | 60* | 25 | -305 | 97* | 35 | -6 | 147* | 14* | 52* | 50* | 74* | 57* | 44
CCOc1ccc(N=NC2C(=O)N(C(N)=S)N=C2C)cc1 (stereo unspecified) | 88* | 93* | 14 | 118* | 97* | 9 | 124* | 22* | 71* | 97* | 102* | 97* | 90*
Cc1ccc2oc(-c3cccc(N)c3)nc2c1 | 98* | 94* | -466 | 110* | 97* | -5 | 107* | 10* | -8 | 97* | 102* | 94* | 58*
Cn1c(=O)[nH]c2nnc(-c3ccc(Cl)c(Cl)c3)nc2c1=O | 97* | 97* | 12 | 112* | 96* | 10 | 42 | 15* | 56* | 80* | 53* | 91* | 16
O=C(CN1CCN(C(=O)CNC(=O)c2ccc(N3CCCC3=O)cc2)CC1)Nc1cccc(F)c1 | · | · | 22 | · | · | -8 | · | · | · | · | · | · | ·
Fc1cccc2sc(Nc3nc4cc5c(cc4s3)OCO5)nc12 | 53* | -8 | -449 | 130* | 7 | 5 | 121* | 12* | -6 | -10 | 2 | 5 | -5
O=C(CC1Nc2cccc3cccc(c23)NC1=O)Nc1ccc(F)cc1 (stereo unspecified) | 43 | 60* | -68 | 98* | 87* | -4 | 104* | 92* | -13 | -6 | -10 | 2 | -1
SMILES | SENP7 inh | SENP8 block-1 | SENP8 block-2 | AHR activator | SENP6 inh | EBI2 block | AHR act cf | PXR counter | SENP8 confirm | SENP6 conf | SENP7 conf | Casp3 SENP sel | Luc interf
Cc1cc(C(=O)Nc2ccc3c(c2)OCO3)cs1 | 73* | 50 | 3 | 130* | 64* | -5 | 90* | 43* | 70* | 72* | 93* | 86* | 75*
O=c1c2cc([N+](=O)[O-])cc([N+](=O)[O-])c2[nH]n1-c1ccccc1 | 0 | 46 | 31 | 11 | 64* | 10 | · | · | 55* | 51* | 79* | 71* | 73*
Cc1noc(C)c1COc1ccc(C(=O)Nc2ccccc2)cc1 | -8 | -7 | 11 | -3 | -26 | 42 | · | · | · | · | · | · | ·
CCCCN(CC)C(=O)c1cc2c(=O)n3cccc(C)c3nc2s1 | 4 | 1 | -300 | 28 | 6 | 5 | · | · | · | · | · | · | ·
COc1cccc2sc(Nc3nnc(-c4cccs4)o3)nc12 | 73* | 84* | -255 | 106* | 92* | 16 | 97* | 18* | 84* | 84* | 97* | 83* | 55*
CC(=O)Nc1ccc(N=NC2C(=O)N(C(N)=S)N=C2C)cc1 (stereo unspecified) | 63* | 61* | 28 | 104* | 70* | -18 | 112* | 16* | 64* | 64* | 90* | 90* | 25
